ChEMBL document CHEMBL3988442, “University of Dundee, Small-Polar-MMV Screening Library” (2021)
In all, about 48,000 compounds went through this assay and about 13,000 (27%) showed an effect of 50% or more. Some of the results follow.

tested on: Wolbachia pipientis; experiment: Anti-Wolbachia Cell-Based Screen; type: functional; parameters: scale not given: in the data most compounds retested in dose-response had high values; conditions: 5 µM

SMILES | Percent Effect [%]
Cc1noc(C)c1CN(C)CCc1nc(-c2cccc(Cl)c2)no1 | 0.3419
CCC(CNC(=O)CNC(C)=O)Oc1cccc(F)c1 (stereo not given) | -13.27
Cc1ccc(C(O)CNCc2c(C(C)C)nn(C)c2N(C)C)cc1 (stereo not given) | 2.504
O=C(CCc1nccs1)N1CCN(c2ccccn2)CC1 | 104.9
COC(=O)c1cc2c(OC)c(C)c(OC)cc2[nH]1 | 95.02
Cc1nc(N(C)C)ncc1C(=O)NCCc1csc(-c2ccncc2)n1 | 10.36
CN1C[C@@H](NC(=O)c2ccccc2)C[C@H]1c1nc(-c2cnccn2)no1 | -2.532
CCCC(=O)N1CCC(c2nn(C)c(=O)n2-c2ccccc2)CC1 | 0.6972
COc1ccnc(N2CCC3(CCCN(CC4CC4)C3=O)C2)n1 (stereo not given) | -5.296
CC1CCCN(C(=O)c2csc(S(N)(=O)=O)c2)CC1 (stereo not given) | -10.27
O=C(Cc1csc(N2CCNC2=O)n1)NC(c1ccccc1)C1CC1 (stereo not given) | -8.956
COC(=O)c1cccc(S(=O)(=O)NC(=O)CC2CCCC2)c1 | 1.549
NCCC(=O)N1CCC2(CC1)CN(C(=O)Cc1ccc(Cl)cc1)CCO2 | 115.1
O=C(NC1(c2cccc(F)c2)CCOCC1)c1cc[nH]n1 | -5.45
O=C(C1CC1)N1C[C@H]2CCCN(S(=O)(=O)c3ccc4c(c3)CCC4)[C@H]2C1 | 109.7
CN(C)CC(=O)N1C[C@@H]2CC[C@H](Oc3ccccc3Cl)[C@@H]2C1 | -7.066
CN1CCOC(CNCc2coc(-c3cccc(Cl)c3)n2)C1 (stereo not given) | 93.12
COc1ccc(C(=O)NCCCNc2ncccn2)c(OC)c1 | -2.256
COCc1nn(C)c2c1CCN(Cc1cnn(C)c1)C2.O=C(O)C(F)(F)F | -18.26
c1ccc(-n2cc(CNC3CCc4ncnn4C3)cn2)cc1 (stereo not given) | 107.7
Cc1noc(C)c1CN1CCC2(CC1)C(c1cnn(C)c1)CC(=O)N2C.O=C(O)C(F)(F)F (stereo not given) | 113.4
CCN(CC)C(=O)[C@@H]1C[C@@H](NC(=O)c2cccn2C2CC2)CN1C | 0.5236
COCCC(=O)N1CCC(c2cncc(Oc3cccnc3)n2)CC1 | 116.7
COC(=O)[C@@H]1CN(C(=O)Nc2ccccc2)CCN1C(C)=O | -6.785
O=C(c1ccccc1-c1nnn[nH]1)N1CCOC(C(F)(F)F)C1 (stereo not given) | -13.17
CCC(NC(=O)c1nn(C)cc1C(=O)O)c1ccc(C)cc1 (stereo not given) | 104.3
CC1(C)OCC(CNC(=O)c2cnn(-c3ccc(Cl)cc3)c2N)O1 (stereo not given) | -2.312
Nc1ccc(-c2cc(O)cc(CCC3CCCCN3)c2)cn1 (stereo not given) | -4.594

SMILES | Percent Effect [%]
Cc1nc(C(=O)N2CCN(S(C)(=O)=O)[C@@H]3CS(=O)(=O)C[C@@H]32)cs1 | -1.846
Cc1cccc(S(=O)(=O)N2C[C@H]3C[C@H](C(=O)NC4CCC4)[C@@H](C2)O3)c1 | -10.53
CS(=O)(=O)CCSC1CCN(c2ccccc2F)C1=O (stereo not given) | -0.4258
COCCO[C@H]1CCN(Cc2ccsc2)[C@H]1Cc1cccnc1.O=C(O)C(F)(F)F.O=C(O)C(F)(F)F | 103.2
Cn1c(CO)cnc1SC(C(N)=O)c1ccccc1 (stereo not given) | -6.292
CN(C)CC1CN(c2cnc3ccccc3n2)CCO1 (stereo not given) | 11.03
Cc1nc(NCCc2ccc(Cl)cc2)cc(C(=O)N2CCCCC2)n1 | 24.03
O=C(c1ccc[nH]1)N1CCC2(CC1)C(=O)Nc1ccccc12 | -2.806
Cc1nc(O)cc([C@@H]2CN(C(=O)C3CC3)C[C@H]2c2ccccc2F)n1 | 114.1
Cc1ccc(N2CCCN(C(=O)C3(C#N)CCCCC3)CC2)nn1 | 12.99
COc1ccc2c(c1)CCCN2Cc1nc2c(cnn2C)c(=O)[nH]1 | -6.912
O=C(CCN1CCN(c2ccc3nncn3n2)CC1)NC1CCCC1 | 0.1018
Cc1noc(CN(Cc2ccc3c(c2)OCO3)Cc2ccc(C)o2)n1 | 1.784
Cc1cc(CN2CCCC(C)(CO)C2)ccc1F (stereo not given) | -2.653
CCC(C)C(=O)NCc1cccc(OCCN(C)C2CCOCC2)c1 (stereo not given) | 6.512
CC1(c2ccccc2)CCCN(Cc2cncn2C2CCCC2)C1 (stereo not given) | -2.034
COCCNC(=O)[C@H]1C[C@@H]2CCN(c3ncccn3)C[C@H]2O1.O=C(O)C(F)(F)F | 108.2
Cc1cccc(N2CCC3(CCCC(=O)N3)CC2)n1.O=C(O)C(F)(F)F | -22.27
O=C1NCC2(CCCN(c3ncnc4c3CCC4)CC2)O1 (stereo not given) | 82.73
Cc1nccc(C(=O)N2CCOC(c3nc(C(C)C)n[nH]3)C2)n1 (stereo not given) | 122.6
O=C1CCCN1CCCN1CCCC(Cn2cncn2)C1 (stereo not given) | 2.08
CNS(=O)(=O)CCCN1CCCC1c1cc(C)on1 (stereo not given) | -6.242
O=C(c1ccccc1)N1CCCN(C(=O)c2ncncc2Cl)CC1 | 22.3
CCc1nc(CN(C)C(=O)c2cc(NC(C)=O)ccc2Cl)no1 | -10.82
CS(=O)(=O)NCc1ccc2c(c1)CCC2 | -9.378
CC(C)Cc1nc(NC(=O)c2cccnc2)n[nH]1 | 118.7
COc1ccccc1CC1CCCN(C(=O)c2cc[nH]n2)C1 (stereo not given) | 10.34
